HP1b chromo inh = HTS for Inhibitors of HP1-beta Chromodomain Interactions with Methylated Histone Tails. Chromobox protein homolog 1 (Homo sapiens), P83916. AlphaScreen HP1-beta / biotin-H3K9me3 peptide binding. Potency, µM (doses to about 114 µM), for inactives: at the highest dose activity change, negative = inhibition, most hits filed as inhibitors. 0.56% of 390,000 active. AID 540317, 2011; further: nearly all actives have a fitted effect of over 70% in size
Target sequence (P83916 whole entry, looked up): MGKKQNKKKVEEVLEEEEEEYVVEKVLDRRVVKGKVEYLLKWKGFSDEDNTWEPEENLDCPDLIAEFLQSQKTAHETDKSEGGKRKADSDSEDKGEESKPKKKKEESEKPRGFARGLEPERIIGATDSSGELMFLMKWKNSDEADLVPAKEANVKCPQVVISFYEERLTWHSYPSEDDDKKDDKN
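HP1-beta protein (50 nM final) preincubated 30 min at room temperature with biotinylated H3(1-18)K9me3 peptide (50 nM) in PBS pH 7.4, 0.01% Tween-20, then compound added for 30 min. AlphaScreen streptavidin donor/nickel chelate acceptor beads (10 ug/mL final), 30 min dark, luminescence read.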
L3MBTL1 block = qHTS Assay for the Inhibitors of L3MBTL1. Lethal(3)malignant brain tumor-like protein 1 (Homo sapiens), Q9Y468. AlphaScreen L3MBTL1–H3K9me1 peptide binding. Potency, µM (highest dose often 57.1 µM), for inactives: top-dose activity, negative = inhibition, most hits filed as inhibitors. 0.66% of 230,000 active; further: on the % scale 0 is the no-effect control and ±100 the full control effect; nearly all actives have a fitted effect of over 60% in size
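Displacement of a biotinylated histone H3(1-15) peptide monomethylated at Lys9 (75 nM) from L3MBTL1 (50 nM) was measured by AlphaScreen after a 30 min room-temperature compound incubation; cefsulodin titration served as intraplate control.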
JMJD2A Tudor = qHTS Assay for Inhibitors of JMJD2A-Tudor Domain; Lysine-specific demethylase 4A (Homo sapiens), O75164; AlphaScreen JMJD2A-Tudor / H3K4me3 peptide binding; Potency, µM (top dose mostly 114 µM), without a hit: at the top dose activity change, negative = inhibition, hits mostly inhibitors; 4.4% of 390,000 active; further: on the % scale 0 is the no-effect control and ±100 the full control effect; nearly all actives have a fitted effect of over 50% in size
G9a inh = qHTS Assay for Inhibitors of Histone Lysine Methyltransferase G9a. Histone-lysine N-methyltransferase EHMT2 (Homo sapiens), Q96KQ7. G9a H3K9 monomethylation, AlphaScreen, 2 h. Potency, µM (highest dose often 102 µM), for the others: top-dose activity, negative = inhibition, most hits filed as inhibitors. 8.8% of 350,000 active. AID 504332, 2011; further: on the % scale 0 is the no-effect control and ±100 the full control effect; nearly all actives have a fitted effect of over 75% in size
Target sequence (Q96KQ7 913-1193 limits assumed): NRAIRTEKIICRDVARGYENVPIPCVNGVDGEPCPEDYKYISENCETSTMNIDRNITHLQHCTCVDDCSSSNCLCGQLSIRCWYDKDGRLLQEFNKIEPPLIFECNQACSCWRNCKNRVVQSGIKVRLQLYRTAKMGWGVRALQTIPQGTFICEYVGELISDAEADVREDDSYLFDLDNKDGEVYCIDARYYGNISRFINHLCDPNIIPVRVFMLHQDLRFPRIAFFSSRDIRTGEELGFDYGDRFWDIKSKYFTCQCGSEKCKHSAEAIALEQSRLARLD
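AlphaScreen read-out: biotin-H3K9 peptide (500 nM) methylation by 20 nM enzyme with 20 uM SAM, 2 h at room temperature after 15 min compound preincubation; anti-monomethyl H3K9 antibody plus donor/acceptor beads, 10 min dark.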
BAZ2B block = qHTS Assay for Inhibitors of BAZ2B | AlphaScreen BAZ2B-H3K14Ac peptide displacement | AID 504333, 2011 | 4.4% of 360,000 active | Potency, µM (top dose mostly 114 µM), inactives show at the highest dose activity change, negative = inhibition, usual class: inhibitors | Bromodomain adjacent to zinc finger domain protein 2B (Homo sapiens), Q9UIF8; further: on the % scale 0 is the no-effect control and ±100 the full control effect; nearly all actives have a fitted effect of over 60% in size
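AlphaScreen luminescence quantifies BAZ2B engagement of H3K14Ac peptide; the protein and biotinylated peptide are both at 50 nM final, buffer PBS pH 7.4 with 0.01% Tween-20, all steps at room temperature.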
The depositor's hits bear a star; ? = inconclusive; . = not tested or not shown; [ ] = remark or other dose. In the library only some 11% were active in any assay of this set; here they are far more common. The call rests on the fitted dose curve; in most records, active means well fitted inhibition curve with a large enough effect; inconclusive means small, poorly fitted or top-dose-only effect; inactive means no such curve, though single readings can be large or run the other way. Potency means the concentration at half of the fitted maximal effect.

SMILES	HP1b chromo inh	L3MBTL1 block	JMJD2A Tudor	G9a inh	BAZ2B block
CCOC(=O)c1ccc(-n2c(=S)sc3c(=O)[nH]c(C)nc32)cc1	-39.4%	-2.4%	?	1.78µM*	-4.3%
Cc1ccc(-c2nnc(Nc3cccc(O)c3)c3ccccc23)cc1S(=O)(=O)N1CCOCC1	25.0%	.	?	-32.3%[59 µM]	-13.2%
Cc1cc2cc(C)c3nnc(SCC(=O)N4CCN(C(=O)c5ccco5)CC4)n3c2cc1C	16.5%	.	-10.7%	.	.
O=C(NC(=S)N1CCCc2ccccc21)c1ccccc1	-11.4%	-5.5%	?	29.4%[0.501 µM]	?
COc1ccccc1CCC(=O)Nc1cccc(S(=O)(=O)N2CCCC2)c1	19.9%	.	-17.2%	16.6%	-11.5%
Cc1ccc(NC(=O)CCS(=O)(=O)c2cc(Br)cc3c2N(C(=O)C2CC2)CC3)cc1	24.3%	.	-5.1%	-11.5%[59 µM]	-9.0%
C[n+]1ccccc1/C=C/c1c(F)cccc1F	14.9%	-1.3%	?	25.1µM*	8.91µM*
CC(C)c1ccc(CN(Cc2ccco2)c2cnc(S(C)(=O)=O)nc2C(=O)Nc2ccc(F)cc2)cc1	17.4%	.	?	-14.1%[59 µM]	-23.5%
CC(=O)Oc1cccc(/C=c2\sc3nc(-c4ccco4)nn3c2=O)c1	0.1%	?	50.1µM*	?	-34.7%
Cc1ccccc1OCCn1cnc2cc([N+](=O)[O-])ccc2c1=O	2.5%	-25.0%	-32.2%	-32.7%	?
COCCCn1c(C23CC4CC(CC(C4)C2)C3)n[nH]c1=S	5.5%	0.0%	7.94µM*	.	4.2%
COc1ccc2[nH]cc(CCN=C(NC(=O)c3ccccc3F)Nc3nc(C)cc(C)n3)c2c1	56.8%	.	-27.2%	20.1%[59 µM]	4.4%
CCOC(=O)C1CCN(C(=O)Cn2nc(CC)n3c(cc4occc43)c2=O)CC1	25.3%	.	-4.7%	9.1%[59 µM]	-13.4%
CN(Cc1nccs1)C(=O)c1ccc(OC2CCN(Cc3ccccn3)CC2)cc1	15.8%	.	-4.9%	.	-12.2%
COc1cc(/C=C/C(=O)OCC(=O)NC2CC2)cc(S(=O)(=O)N2CCc3ccccc32)c1OC	-0.3%	-19.9%	-18.6%	56.2µM*	-23.1%
Cc1ccc(CSc2ccc(-c3ccco3)nn2)cc1	35.7%	-3.2%	-2.8%	17.8µM*	-35.6%
COc1ccc(/C=N/NC(=O)CNC(=O)c2ccncc2)cc1	-4.5%	.	-2.1%	40.6%	2.8%
CCc1nn(CC(=O)N2CCN(c3cccc(C)c3C)CC2)c(=O)c2cc3occc3n12	14.3%	.	-1.7%	-8.4%[59 µM]	-1.5%
O=C(NC1CCCCC1)c1sc(=S)n2c1[nH]c(=O)c1ccccc12	?	-2.5%	56.2µM*	.	?
N#CC1=C(N)C2=CCCC[C@H]2[C@H](c2cccc(F)c2)C1(C#N)C#N	7.7%	-2.4%	-21.5%	-7.7%[59 µM]	1.0%
COc1cc(/C=C2\SC(=Nc3ccccc3)NC2=O)cc(Cl)c1O	-13.6%	.	?	44.7µM*	-32.4%
O=P(O)(c1ccccc1)c1ccccc1O	53.5%	3.8%	?	10.1%[59 µM]	-35.0%
CC(C)Cn1c(C23CC4CC(CC(C4)C2)C3)n[nH]c1=S	23.4%	-4.4%	56.2µM*	3.16µM*	?
Cn1cc(S(=O)(=O)N2CCCC2)cc1C(=O)NCCc1ccccc1	25.4%	0.0%	-12.9%	.	9.1%
COc1cccc(NC(=O)Cn2c(=O)n(-c3cccc(OC)c3)c(=O)c3sc4ccccc4c32)c1	23.1%	.	-11.6%	-25.1%[59 µM]	-11.3%
SMILES	HP1b chromo inh	L3MBTL1 block	JMJD2A Tudor	G9a inh	BAZ2B block
COc1cc(OC)c(OC)cc1/C=C1\CCC/C(=C\c2cc(OC)c(OC)cc2OC)C1=O	31.6µM*	.	28.2µM*	39.8µM*	28.2µM*
COc1ccc(Cl)cc1NC(=O)C(C)n1nnc2sc3c(c2c1=O)CCCC3 (centres undefined)	9.0%	.	-32.7%	14.1µM*	-18.6%
COc1cc(C(CCN2CCCC(C)C2)c2c(OC)cc(OC)c3c2OC(=O)CC3c2ccc(N(C)C)cc2)cc(OC)c1OC (centres undefined)	?	.	15.8µM*	?	14.1µM*
COc1ccc(C(=O)Nc2ccc(NC(=O)c3cccc(OC)c3)cn2)cc1	49.5%	.	-5.5%	-2.2%	-4.3%
Cc1ccccc1N(CC(=O)N/N=C/c1cc(C)n(-c2ccccc2C)c1C)S(C)(=O)=O	-3.0%	.	?	10µM*	?
Cc1ccc2nc(N(CCCN(C)C)C(=O)c3sc4ccccc4c3Cl)sc2c1	?	-10.6%	44.7µM*	50.1µM*	?
O=S(=O)(Nc1cc(Br)cc2cccnc12)c1ccccc1	9.3%	.	-19.9%	.	.
COc1cc(C2CC(=O)Nc3c2c(=O)n(C)c(=O)n3C)cc(OC)c1OC (centres undefined)	13.9%	.	7.1%	10.7%[59 µM]	7.7%
COc1ccccc1N1CCN(C(=S)NC(=O)/C=C/c2ccccc2)CC1	28.1%	-4.4%	-6.1%	4.7%[59 µM]	-4.0%
COc1ccc(N2CCN(CCCNC(=O)c3ccc(CS(=O)(=O)c4ccc(Cl)cc4)o3)CC2)cc1	22.3%	.	14.4%	50.1µM*	28.2µM*
O=S(=O)(c1ccc2c(c1)OCCO2)N1CCN(S(=O)(=O)c2ccc(F)cc2F)CC1	.	.	-19.9%	.	.
Cc1nn(-c2ccccc2)cc1/C=N/NC(N)=S	47.2%	-2.9%	13.1%[57.1 µM]	2.1%[59 µM]	-17.0%
CC(=O)Nc1ccc(-c2nnc3n(Cc4ccc(C)cc4)c(=O)c4ccccc4n23)cc1	65.0%	.	-15.2%	-5.5%[59 µM]	16.4%
COc1cc(/C=N/NC(=O)C(N)=O)ccc1OC(=O)c1cccs1	47.8%	3.3%	-11.9%	28.8%	-7.2%
Cc1cc(SCC(=O)N/N=C/c2ccc(O)c(O)c2)c(C)cc1Br	-5.8%	.	-34.2%	25.1µM*	?
O=C(NC(=S)Nc1cc(C(F)(F)F)ccc1Cl)c1ccccc1	20.6%	4.9%	-15.3%	9.9%[0.501 µM]	-37.5%
COc1ccc(-n2cc(C(=O)Nc3ccccc3C#N)c3ccccc3c2=O)cc1	30.2%	.	-28.3%	-28.3%[59 µM]	-24.3%
CCOc1cc(CNc2cccc3[nH]c(C)nc23)ccc1OC	11.4%	.	?	50.1µM*	?
OCCN1CCN(Cc2ccc3ccccc3c2)CC1	?	-13.5%	20µM*	.	50.1µM*
Cc1coc2c(C)c3oc(=O)c(CCC(=O)NCCCn4ccnc4)c(C)c3cc12	10.3%	.	-24.5%	9.3%[12.7 µM]	-37.5%
NNc1nc(Nc2ccc([N+](=O)[O-])cc2)nc(N2CCCCCC2)n1	108.8%	-18.6%	56.2µM*	.	28.2µM*
C/C=C/C=N/Nc1nc(C)cc(=O)[nH]1	22.1%	9.5%	1.58µM*	3.55µM*	50.1µM*
